The values that follow come from PubChem BioAssay.

A short description of test [1]: antimalarial activity against Dd2 strain (AID 2302;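 active = growth inhibition above 50% at the single 2 µM test dose, taken to imply half-maximal potency below 2 µM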;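 note: 0% = DMSO untreated growth and 100% = chloroquine plus artemisinin killed control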). Particulars: P. falciparum Dd2 in RBCs, LDH growth readout, 72 h; at 2 µM; hits give high values.
Test [2] in a line: HepG2 cytotoxicity, primary screen, cytotoxicity control for P. falciparum antimalarial project, cell-based, ATP luminescence (AID 2303;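 active = inhibition above 50%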;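 note: 0% = DMSO wells and 100% = digitonin-killed cells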). The following applies: HepG2 viability, 24-48 h, at 10 µM, hits give high values.
Test [3] has as its target L-lactate dehydrogenase (Plasmodium falciparum (isolate CDC / Honduras)) (UniProt Q27743). Description: PfLDH activity inhibition – cell lysate, 3D7 strain, counter-screen for P. falciparum growth inhibition project (AID 2304).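 Note: 0% = vehicle and 100% = reference inhibitor.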 Particulars: P. falciparum 3D7 crude extract, LDH APAD/NBT absorbance; at 2 µM; hits give high values.
Test [4] is described as follows: inhibition of 3D7 malaria parasite growth – strain 3D7 (AID 2306).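 Note: 0% = DMSO wells and 100% = chloroquine plus artemisinin control wells.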 Particulars: P. falciparum 3D7 erythrocytic growth, LDH absorbance, 72 h; at 2 µM; hits give high values.
Test [5] deals with Calcium-dependent protein kinase 1 (Plasmodium falciparum (isolate 3D7)) (UniProt P62344). The experiment in a line: PfCDPK1 kinase inhibitors, biochemical, TCAMS library (AID 1159585; cut-off not given, nearly all actives have IC50 up to about 0.98 µM;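 note: inhibitors leave more ATP so luminescence rises with inhibition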). Particulars: recombinant PfCDPK1, Kinase-Glo ATP depletion luminescence.
Calcium-dependent protein kinase 1 (Plasmodium falciparum (isolate 3D7)), sequence (P62344 whole entry, looked up): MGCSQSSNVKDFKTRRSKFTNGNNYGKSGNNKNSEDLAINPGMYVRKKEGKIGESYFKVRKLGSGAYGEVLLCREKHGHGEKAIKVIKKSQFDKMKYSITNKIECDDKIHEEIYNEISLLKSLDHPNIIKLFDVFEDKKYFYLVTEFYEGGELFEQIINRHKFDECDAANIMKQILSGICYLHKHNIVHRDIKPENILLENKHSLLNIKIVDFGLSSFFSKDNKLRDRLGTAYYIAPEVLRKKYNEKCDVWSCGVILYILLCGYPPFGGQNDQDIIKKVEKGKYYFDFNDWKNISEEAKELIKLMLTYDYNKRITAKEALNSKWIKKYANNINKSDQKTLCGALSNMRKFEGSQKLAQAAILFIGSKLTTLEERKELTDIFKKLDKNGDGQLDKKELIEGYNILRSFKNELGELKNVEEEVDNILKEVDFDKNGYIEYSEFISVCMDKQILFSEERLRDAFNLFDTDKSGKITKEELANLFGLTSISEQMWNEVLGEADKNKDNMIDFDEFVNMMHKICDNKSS
The target of test [6] is Plasmodium falciparum protein kinase 6 (PK6, PF3D7_1337100) (UniProt Q8IDW1). The experiment in a line: PfPK6 kinase inhibitors, biochemical, TCAMS library (AID 1159586). The following applies: recombinant PfPK6, Kinase-Glo ATP depletion luminescence.
Plasmodium falciparum protein kinase 6 (PK6, PF3D7_1337100), sequence (Q8IDW1 1-305): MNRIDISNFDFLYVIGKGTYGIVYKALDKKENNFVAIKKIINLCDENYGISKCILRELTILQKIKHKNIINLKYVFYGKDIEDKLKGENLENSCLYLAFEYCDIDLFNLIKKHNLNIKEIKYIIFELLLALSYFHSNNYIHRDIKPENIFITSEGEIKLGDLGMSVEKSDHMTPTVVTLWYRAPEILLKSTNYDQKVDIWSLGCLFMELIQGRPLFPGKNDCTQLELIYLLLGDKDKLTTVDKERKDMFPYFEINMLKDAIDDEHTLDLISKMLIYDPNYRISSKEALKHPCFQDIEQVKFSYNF
Test [7] has as its target Protein kinase 7 (PK7), Plasmodium falciparum 3D7 (PF3D7_0213400) (UniProt Q7YTF7). The experiment in a line: inhibition of Plasmodium PK7 catalytic activity – biochemical, TCAMS antimalarial set, Kinase-Glo luminescence (AID 1159587). Particulars: recombinant PfPK7, Kinase-Glo ATP depletion luminescence. (Kinase-Glo reads ATP consumption through a luciferase reaction.)
Test [8] has as its target Calcium-dependent protein kinase 4 (Plasmodium falciparum (isolate 3D7)) (UniProt Q8IBS5). Description: PfCDPK4 kinase inhibitors, biochemical, TCAMS library (AID 1159588; cut-off not given, nearly all actives have IC50 up to about 0.91 µM). Particulars: recombinant PfCDPK4, Kinase-Glo ATP depletion luminescence.

Unmarked numbers belong to inactive results. For some of these results: Results with a measured potency or affinity are listed apart. Active and inactive are the calls of the source. Unless noted, the rule behind the calls is not given here.

Protein kinase 7 (PK7), Plasmodium falciparum 3D7 (PF3D7_0213400), sequence (Q7YTF7 1-343): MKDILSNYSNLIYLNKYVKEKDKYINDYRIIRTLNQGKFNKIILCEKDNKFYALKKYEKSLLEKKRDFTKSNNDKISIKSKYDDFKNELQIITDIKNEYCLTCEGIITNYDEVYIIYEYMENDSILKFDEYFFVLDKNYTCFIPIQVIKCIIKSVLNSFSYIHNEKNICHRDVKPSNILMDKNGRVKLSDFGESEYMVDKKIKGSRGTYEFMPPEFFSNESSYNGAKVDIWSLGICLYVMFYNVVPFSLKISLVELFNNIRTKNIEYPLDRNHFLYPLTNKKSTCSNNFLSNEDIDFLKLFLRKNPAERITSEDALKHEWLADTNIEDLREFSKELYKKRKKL
Calcium-dependent protein kinase 4 (Plasmodium falciparum (isolate 3D7)), sequence (Q8IBS5 whole entry, looked up): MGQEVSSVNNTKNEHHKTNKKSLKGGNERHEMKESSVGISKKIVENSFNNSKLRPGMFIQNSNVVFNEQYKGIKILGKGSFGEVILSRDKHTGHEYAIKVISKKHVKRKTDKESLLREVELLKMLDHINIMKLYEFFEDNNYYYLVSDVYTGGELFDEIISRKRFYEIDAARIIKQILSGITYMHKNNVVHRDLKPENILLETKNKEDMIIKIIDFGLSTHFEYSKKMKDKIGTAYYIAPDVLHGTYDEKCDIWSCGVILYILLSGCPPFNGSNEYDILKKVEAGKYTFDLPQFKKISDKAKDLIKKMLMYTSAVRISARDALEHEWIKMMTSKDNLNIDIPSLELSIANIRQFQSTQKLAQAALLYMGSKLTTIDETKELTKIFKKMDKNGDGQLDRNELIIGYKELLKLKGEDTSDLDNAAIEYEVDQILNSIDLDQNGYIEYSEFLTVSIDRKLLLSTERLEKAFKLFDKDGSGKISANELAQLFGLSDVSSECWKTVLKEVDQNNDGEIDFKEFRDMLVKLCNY
L-lactate dehydrogenase (Plasmodium falciparum (isolate CDC / Honduras)), sequence (Q27743 whole entry, looked up): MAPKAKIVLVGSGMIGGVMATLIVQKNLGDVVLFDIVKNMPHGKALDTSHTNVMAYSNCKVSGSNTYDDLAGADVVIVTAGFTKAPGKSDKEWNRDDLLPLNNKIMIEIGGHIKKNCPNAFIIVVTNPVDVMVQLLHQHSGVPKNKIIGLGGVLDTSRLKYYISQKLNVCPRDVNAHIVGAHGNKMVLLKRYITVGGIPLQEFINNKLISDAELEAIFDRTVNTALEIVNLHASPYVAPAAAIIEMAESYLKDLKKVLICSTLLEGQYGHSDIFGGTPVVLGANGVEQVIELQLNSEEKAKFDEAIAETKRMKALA

Consider `COc1ccc2ncc(Cl)c([C@H](O)CN3CCC(NCc4cc5c(cn4)OCCO5)CC3)c2c1`, for which the growth inhibition in test [1] and in test [4] was 100% (active) throughout. For the same compound, the figures for the inhibition in test [2] and in test [3] were 10% and 1%, respectively. Besides, the result in test [5], in test [6], in test [7] and in test [8] was inactive.

For the compound `O=C(NC1CCCc2ccccc21)[C@@H]1CCCN1C(=O)c1ccc(O)c(-c2ccc(Cl)c(Cl)c2)c1` (stereo not given in full), the growth inhibition in test [1] and in test [4] was 99% (active) each time. Also, the inhibition in test [2] was -6%; in test [3], -2%. Further, the outcome in test [5], in test [6], in test [7] and in test [8] was inactive.

As to `Cc1sc(NC(=O)c2ccc([N+](=O)[O-])cc2Cl)c(C(N)=O)c1C`, the growth inhibition in test [1] was 2%; in test [4] it was 94% (active). Also, the inhibition in test [2] is 2%; in test [3], 1%. For the same compound, the outcome in test [5], in test [6], in test [7] and in test [8] was inactive.

On to `CCc1cn2c3c(cc(C(=O)N[C@@H](Cc4ccccc4)[C@H](O)CNC(C)(C)CCCC(C)C)cc13)N(C)S(=O)(=O)C2`, for which the growth inhibition in test [1] and in test [4] was 98% (active) throughout. Also, the inhibition in test [2] was 71% (active); in test [3] it was 8%. The result in test [5], in test [6], in test [7] and in test [8] was inactive.

Regarding `CN(C)CCN1CCN(Cc2ccc(-c3cccc(-c4nc5ccccc5[nH]4)c3)cc2)CC1`, the results for the growth inhibition in test [1] and in test [4] were 100% (active) and 102% (active), respectively. For the same compound, the inhibition in test [2] is 25%; in test [3] it was -7%. The result in test [5], in test [6], in test [7] and in test [8] was inactive.

Regarding `CCC(C)c1ccc(-n2c(Nc3ccccc3)nc3cc(S(N)(=O)=O)ccc32)cc1` (stereo not given), the values for the growth inhibition in test [1] and in test [4] were 28% and 88% (active), respectively. The inhibition in test [2] was 0%; in test [3] it was 4%. Also, the outcome in test [5], in test [6], in test [7] and in test [8] was inactive.

For the compound `CNc1ccc(CNCc2cccc(-c3ccc(-c4nc5c(C)cccc5[nH]4)s3)c2)cc1`, the results for the growth inhibition in test [1] and in test [4] were 88% (active) and 101% (active), respectively. Moreover, the inhibition in test [2] is 23%; in test [3], -2%. Also, the outcome in test [5], in test [6], in test [7] and in test [8] was inactive.

Turning to `O=C(Nc1ccccc1)Nc1cccc(-c2cc(CNCCc3ccccc3)sc2-c2ccncc2)c1`, the values for the growth inhibition in test [1] and in test [4] were 84% (active) and 100% (active), respectively. The values for the inhibition in test [2] and in test [3] were 14% and 7%, respectively. The result in test [5], in test [6], in test [7] and in test [8] was inactive.

On to `CCC(CC)OC(=O)C(C)c1cccc(C(=O)c2ccccc2)c1` (stereo not given), for which the growth inhibition is 0% in test [1] and 93% (active) in test [4]. For the same compound, the inhibition in test [2] was -8%; in test [3] it was 6%. The outcome in test [5], in test [6], in test [7] and in test [8] was inactive.

Take `CS(=O)(=O)CCNCc1nc(-c2ccc3c(Nc4ccc(F)c(O)c4)ccnc3c2)cs1`: the values for the growth inhibition in test [1] and in test [4] were 84% (active) and 95% (active), respectively. The inhibition is -10% in test [2] and 3% in test [3]. The result in test [5], in test [6], in test [7] and in test [8] was inactive.

For the compound `COc1ccc(CNCc2ccc(-c3cccc(-c4nc5ccccc5[nH]4)c3)cc2)cc1`, the growth inhibition was 85% (active) in test [1] and 101% (active) in test [4]. Also, the inhibition in test [2] was 57% (active); in test [3] it was -3%. For the same compound, the outcome in test [5], in test [6], in test [7] and in test [8] was inactive.

Turning to `Cc1nn(-c2ccccc2)c2c1C(c1ccc(C(C)C)cc1)N1C(=N2)N(Cc2ccccc2)c2ccccc21` (stereo not given), the growth inhibition in test [1] is 37%; in test [4], 95% (active). For the same compound, the inhibition in test [2] is 7%; in test [3], -7%. For the same compound, the result in test [5], in test [6], in test [7] and in test [8] was inactive.

Turning to `O=C(NCCc1cccc(Cl)c1Cl)c1ccc(N2CCN(c3ccncc3)CC2)nc1`, the growth inhibition in test [1] was 79% (active); in test [4], 101% (active). Further, the results for the inhibition in test [2] and in test [3] were 38% and 2%, respectively. The result in test [5], in test [6], in test [7] and in test [8] was inactive.

`C=CCc1ccc(C[C@H](NC(=O)OC(C)(C)C)C(=O)OC)cc1`: the growth inhibition in test [1] and in test [4] was 98% (active) each time. The results for the inhibition in test [2] and in test [3] were 77% (active) and 4%, respectively. Also, the result in test [5], in test [6], in test [7] and in test [8] was inactive.

Regarding `c1cc(CN2CCCCC2)cc(-c2ccc(-c3nc4ccccc4[nH]3)s2)c1`, the growth inhibition was 100% (active) in test [1] and 101% (active) in test [4]. The inhibition is 11% in test [2] and 2% in test [3]. The outcome in test [5], in test [6], in test [7] and in test [8] was inactive.

Turning to `COc1ccc2nccc(NC(=O)N3CCC(NCCOc4cc(F)cc(F)c4)CC3)c2n1`, the growth inhibition is 38% in test [1] and 86% (active) in test [4]. In addition, the inhibition in test [2] was 14%; in test [3], -2%. In addition, the outcome in test [5], in test [6], in test [7] and in test [8] was inactive.

Turning to `CCOc1cc(C)ccc1C1CCN(CCCCNC(=O)c2cnc(-c3ccc(C(F)(F)F)cc3)[nH]2)CC1`, the growth inhibition in test [1] is 97% (active); in test [4], 95% (active). Also, the inhibition was 16% in test [2] and 2% in test [3]. In addition, the outcome in test [5], in test [6], in test [7] and in test [8] was inactive.

On to `O=C(Nc1cc(Cl)cc(Cl)c1)c1cnn(-c2ccc(F)cc2)c1C1CCNCC1`, for which the growth inhibition in test [1] was -1%; in test [4], 90% (active). Besides, the inhibition is 13% in test [2] and -2% in test [3]. In addition, the result in test [5], in test [6], in test [7] and in test [8] was inactive.

On to `Cc1cccc2[nH]c(-c3ccc(-c4cccc(NC(=O)CCc5cnc[nH]5)c4)cc3)nc12`, for which the growth inhibition was 14% in test [1] and 101% (active) in test [4]. The inhibition was 13% in test [2] and 4% in test [3]. Also, the outcome in test [5], in test [6], in test [7] and in test [8] was inactive.

For the compound `CC(C)c1ccc(NC(=O)c2cccc(CN3CCCN(Cc4cccc(O)c4)CC3)c2)cc1`, the growth inhibition was 33% in test [1] and 97% (active) in test [4]. For the same compound, the inhibition in test [2] is 25%; in test [3], -2%. Moreover, the outcome in test [5], in test [6], in test [7] and in test [8] was inactive.

Usually inhibition stands for the relative decrease from the control value, in per cent.
